Consider 40 compounds from PubChem BioAssay (NCATS).

Results filed as inconclusive are left out. Calls of active or inactive are those of the source. Calls come from the whole dose curve; as a rule, active = well fitted activation curve with a large enough effect; inconclusive = small, poorly fitted or top-dose-only effect; inactive = flat fitted curve, though single readings scatter.
Potency is the fitted concentration of half-maximal effect.

The assay is described as follows: qHTS for Activators of Parkin Expression: LOPAC Validation Assay (NLuc Reporter) (AID 720572;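 for activation: 0% = DMSO and 100% = positive control compound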). The settings on record: Parkin promoter NanoLuc reporter cells, luminescence; series mostly up to 46.1 µM; activation: at the top concentration. The source says: Parkin is an E3 ubiquitin ligase localized in the cytosol of cells expressed in many tissues, including brain, skeletal muscle, heart and liver tissues. One hour after stress induction by mitochondrial uncouplers (which mimic mitochondria damage by decreasing the mitochondrial inner membrane electrochemical gradient that is used to produce ATP), Parkin translocates from the cytosol to mitochondria in many cultured cell types, including neurons and HeLa cells. Administration of other mitochondrial poisons, such as Paraquat and azide in cells lacking mitochondrial DNA (mtDNA), induces Parkin translocation to mitochondria. […] It was proposed that Parkin (together with Pink1) mediates a mitochondrial quality control pathway to maintain organelle population fidelity by removing damaged mitochondria. Understanding the normal physiologic role of Parkin (and Pink1) may uncover novel treatment strategies for sporadic Parkinson's disease patients with mutation in these genes.
A cell based qHTS in 1536 well format was developed assess modulation of Parkin expression using a neuronal cell line that stably expresses a stably expresses a luminescent coincidence reporter (FLuc and NLuc reporters) behind the Parkin promoter. The LOPAC library is used to validate the assay for quantitative high-throughput screening. The data herein reports the signal from the NLuc reporter. An increase in this signal = activation of Parkin expression. For this assay , a positive control normalized signal increase corresponding to a high quality qHTS curve class in both luminescent channels is the desired outcome for this assay.
NIH Chemical Genomics Center [NCGC]
NIH Molecular Libraries Probe Centers Network [MLPCN]
Assay Submitter (PI): Richard Youle, National Institute of Neurological Disorders and Strokes (NINDS), NIH
[1] Narendra, D., et al., Parkin is recruited selectively to impaired mitochondria and promotes their autophagy. J Cell Biol, 2008. 183(5): p.
[2] Suen, D.F., et al., Parkin overexpression selects against a deleterious mtDNA mutation in heteroplasmic cybrid cells. Proc Natl Acad Sci U S A, 2010. […] 11835-40.
[3] Cheng K, Inglese J. A coincedence reporter-gene system for high-throughput screening. Nat Methods. 2012: 9(10);937
Five microliters (1,500 cells/well) of the Parkin coincidence reporter cells were seeded to 1536 well assay plates (Greiner Catalog # 789173-F) and incubated at 37 C, 5% CO2 for 24 hours. Compounds (23 nL) were pinned using the Kalypsys robotic system equipped with 1536 pin head adaptor in 7-point dose response. The assay plates were incubated for additional 24 hr at 37 C, 5% CO2 followed by a volume reduction in each well to 2 uL using an automated plate washer/aspirator. Following the volume reduction,2 uL of FLuc detection reagent and plates were incubated for 10 minutes at room temperature. The FLuc luminescence signal was obtained using the PerkinElmer ViewLux plate imager and then 2 uL of NanoLuc detection reagent was added to the plates. After another 10 minute incubation, NanoLuc signal was obtained using the PerkinElmer ViewLux plate imager as before. Data from each channel was normalized to DMSO (neutral control) and the positive control compounds (100%).
Consider `Cc1nc2c(OCc3ccccc3)cccn2c1CC#N`, for which the “activation” value is 2.73% (inactive). For `CSc1nc(N)c2ncn([C@@H]3O[C@H](COP(=O)(O)OP(=O)(O)O)C(O)[C@H]3O)c2n1` (stereo not given in full), the “activation” value is 0.71% (inactive). Take `CN(C)CCCc1cc(C(=O)Nc2ccc(-c3ccncc3)cc2)ccc1O`: the “activation” value was 6.9% (inactive). Still for that read-out and setting: next, `Clc1nccc2c1ccc1ccccc12`: 5.5% (inactive); `CCCCCCCCCCC/C=C\C(C)(C)/C=C\CCCC(=O)O`: 7.81% (inactive); `CCC1(O)CC2CN(CCc3c([nH]c4ccccc34)[C@@](C(=O)OC)(c3cc4c(cc3OC)N(C=O)C3[C@]45CCN4CC=C[C@@](CC)([C@@H](OC(C)=O)[C@]3(O)C(=O)OC)[C@H]45)C2)C1` (stereo not given in full): -13.9% (inactive).

On to `CC(C)Cn1c(=O)n(C)c(=O)c2[nH]cnc21`, for which the “activation” value was 8.16% (inactive). The same measure, in the same setting: to `C[N+](C)(C)CC=O` belongs -4.45% (inactive); to `OC[C@H]1NC[C@@H](O)[C@@H]1O`, -0.225% (inactive); to `COC1(C2=NCCN2)COc2ccccc2O1` (stereo not given), -2.05% (inactive). On the same count and under the same terms, next, `N[C@H](C(=O)O)c1cc(O)cc(O)c1`: -6.6% (inactive). Same read-out and setting: next, `NCCCNCCCCNCCCN`: 1.67% (inactive).

As for `O=c1ccc2c(OCCCCc3ccccc3)c3ccoc3cc2o1`, the “activation” value was -1.84% (inactive).

Regarding `CN1CCc2cc(Cl)c(O)cc2[C@@H](c2ccccc2)C1`, the “activation” value is -3.17% (inactive). The same measure, in the same setting: to `NCC(O)(CS(=O)(=O)O)c1ccc(Cl)cc1` (stereo not given) belongs -1.25% (inactive); to `O=C(O)c1ccccc1Nc1cccc(OCc2ccc3ccccc3n2)c1`, 25.4% (inactive).

On to `NC(=O)CC[C@H](N)C(=O)O`, for which the “activation” value is 0.853% (inactive). Still for that read-out and setting: next, `CC(C)(CO)Cc1cc(C(C)(C)C)c(O)c(C(C)(C)C)c1`: 0.715% (inactive); `CC(=O)N[C@@H](Cc1c[nH]c2ccccc12)C(=O)OCc1cc(C(F)(F)F)cc(C(F)(F)F)c1`: -0.0093% (inactive); `CCC1(O)CC2CN(CCc3c([nH]c4ccccc34)[C@@](C(=O)OC)(c3cc4c(cc3OC)N(C)C3[C@]45CCN4CC=C[C@@](CC)([C@@H](OC(C)=O)[C@]3(O)C(=O)OC)[C@H]45)C2)C1` (stereo not given in full): -17.1% (inactive). As to `OC1(c2ccc(Cl)cc2)CCN(Cc2c[nH]c3ccccc23)CC1`, the “activation” value was -8.31% (inactive). Take `CCCc1c(-c2ccc(O)cc2)nn(-c2ccc(O)cc2)c1-c1ccc(O)cc1`: the Potency is 2060 nM (active). With `O=C(OCCN1CCOCC1)C1(c2ccccc2)CCCCC1`, the “activation” value was -4.8% (inactive). On the same count and under the same terms, to `NC(N)=NC(N)=Nc1cccc(Cl)c1` belongs -3.73% (inactive). Same read-out and setting: to `c1ccc(C(NCc2cccnc2)(c2ccccc2)c2ccccc2)cc1` belongs 3.18% (inactive). For `Nc1ccc(N2C(=O)c3ccccc3C2=O)c(Cl)c1`, the “activation” value was -3.6% (inactive). As for `COC(=O)C1=C(C)NC(C)=C([N+](=O)[O-])C1c1ccccc1C(F)(F)F` (stereo not given), the “activation” value is 13.5% (inactive). On to `CCCCCCCCCCCCCCCCCCOC[C@H](COP(=O)([O-])OCC[N+](C)(C)C)OC`, for which the “activation” value is -23.2% (inactive). With `N=C(N)c1ccccc1`, the “activation” value is -1.66% (inactive). Consider `N[C@@H](CS(=O)O)C(=O)O`, for which the “activation” value was -3.95% (inactive). Regarding `NC[C@@H]1O[C@H](c2ccccc2)Cc2c1ccc(O)c2O`, the “activation” value was 6.65% (inactive). Same read-out and setting: to `CCCCCCCCCCCCCCC[C@H](O)[C@H](N)CO` belongs -10.1% (inactive).

Turning to `O=[N+]([O-])c1cccc2c(Br)[nH]nc12`, the “activation” value was -3.31% (inactive).

For the compound `Nc1nc2ccc(Cl)cc2c2nc(-c3ccco3)nn12`, the “activation” value was 8.71% (inactive). On the same count and under the same terms, next, `Fc1ccc(CN(C2=NCCN2)c2c(Cl)cccc2Cl)cc1`: -5.32% (inactive); `CCCOC(=O)c1c(-c2ccccc2)nc(CC)c(C(=O)SCC)c1CCC`: -5.94% (inactive). Same read-out and setting: to `Cn1c(=O)[nH]c2ncn(C)c2c1=O` belongs 0.482% (inactive). The same measure, in the same setting: next, `COc1ccccc1N1CCN(CCCNc2c(C)c(=O)n(C)c(=O)n2C)CC1`: -3.12% (inactive); `CC(/C=C/c1cccc(Oc2ccc(F)cc2)c1)N(O)C(N)=O` (stereo not given): -11.1% (inactive); `Oc1cc2c(cc1O)C(c1ccccc1)CNCC2` (stereo not given): 1.28% (inactive).
